Test results as given in PubChem BioAssay.
For part of these data: Results with a measured potency or affinity are listed apart. The list shows a part of the results. Results filed as inconclusive are left out. The source made the active and inactive calls. Unless noted, the rule behind the calls is not given here.

How the values were obtained:
[1] = Ring1 mRNA increase in mouse ESCs, confirmation, esBAF inhibitor project, cell-based, mouse ESC, RT-qPCR, cherry-pick (AID 743176;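 active = Ring1 gene expression raised more than 2-fold over untreated cells in both replicates at either tested dose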;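 note: Ring1 transcript normalised to actin housekeeping signal by TaqMan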); settings: mouse ESC E14, Ring1 mRNA RT-qPCR fold change, stronger effect = higher value
[2] = Fgf4 mRNA decrease in mouse ESCs, confirmation, esBAF inhibitor project, cell-based, mouse ESC, RT-qPCR, cherry-pick (AID 743177;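 active = Fgf4 expression under 0.8 fold of control in both repeat measurements at one or both tested doses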;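 note: Fgf4 transcript normalised to actin in duplex TaqMan qPCR; cells exposed to compound for 24 h before lysis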); settings: mouse ESC E14, Fgf4 mRNA qPCR fold change, stronger effect = lower value
[3] = esBAF inhibition via Bmi1 de-repression, confirmation, cell-based, RT-qPCR, mouse ESC, single point, cherry-pick (AID 743180;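 active = Bmi1 expression fold change above 6 at either tested concentration, seen in replicate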); settings: mouse ESC E14, Bmi1 mRNA qPCR fold, stronger effect = higher value
[4] = A549 cell cytotoxicity, cytotoxicity control, plate reader, single point, cherry-pick (AID 743188); settings: at 25 µM
[5] = HepG2 cell cytotoxicity, cytotoxicity control, plate reader, single point, cherry-pick (AID 743189; in the data active = activity change below about -50%); settings: at 25 µM, stronger effect = lower value
[6] = HEK293 cell cytotoxicity, cytotoxicity control, plate reader, single point, cherry-pick (AID 743190; in the data active = activity change below about -38%, passing the limit was not always enough); settings: at 25 µM
[7] = A549 cell cytotoxicity, dose response, cytotoxicity control, plate reader, cherry-pick, antagonist series (AID 743412);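 note: 0% = neutral control wells and -100% = positive control wells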
[8] = HepG2 cell cytotoxicity, dose response, cytotoxicity control, plate reader, cherry-pick, antagonist series (AID 743416);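 note: 0% = neutral control wells and -100% = positive control wells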

Question: For `CC(Cc1cccs1)NC(=O)c1cccc(Cl)c1` (configuration not stated), which fold change ([1]; Ring1 fold increase, at 7 µM) is on record?
Answer: 1.11

Question: And the fold change ([1]; at 33 µM)?
Answer: 1.07 (inactive)

Question: And the Fgf4 expression fold change ([2]; Fgf4 expression, at 7 µM)?
Answer: 1.02

Question: What about the Fgf4 expression fold change ([2]; at 33 µM) of the same compound?
Answer: 1.08 (inactive)

Question: What about the fold change ([3]; Bmi1 de-repression, at 7 µM) of the same compound?
Answer: 1.36

Question: What about the fold change ([3]; at 33 µM) of the same compound?
Answer: 1.53 (inactive)

Question: And the cell viability change % (negative = cytotoxic) [4]?
Answer: -16% (inactive)

Question: What about the activity change, negative = inhibition [5] of the same compound?
Answer: -51.2% (active)

Question: What about the activity change, negative = inhibition [6] of the same compound?
Answer: -22.2% (inactive)

Question: Which results are given for `O=C(c1noc2c1CCCC2)N1CCc2ccccc2C1`?
Answer: fold change ([1]; Ring1 fold increase, at 7 µM): 1.38; fold change ([1]; at 33 µM): 1.19 (inactive); Fgf4 expression fold change ([2]; Fgf4 expression, at 7 µM): 1.06; Fgf4 expression fold change ([2]; at 33 µM): 1.15 (inactive); fold change ([3]; Bmi1 de-repression, at 7 µM): 1.08; fold change ([3]; at 33 µM): 1.13 (inactive); cell viability change % (negative = cytotoxic) [4]: -13.7% (inactive); activity change, negative = inhibition [5]: 0.136% (inactive); activity change, negative = inhibition [6]: -12.4% (inactive)

Question: For `O=C(CCNC(=O)c1ccccc1)Nc1nc2ccccc2s1`, which fold change ([1]; Ring1 fold increase, at 7 µM) is on record?
Answer: 1.2

Question: And the fold change ([1]; at 33 µM)?
Answer: 0.581 (inactive)

Question: And the Fgf4 expression fold change ([2]; Fgf4 expression, at 7 µM)?
Answer: 0.839

Question: And the Fgf4 expression fold change ([2]; at 33 µM)?
Answer: 0.653 (active)

Question: What about the fold change ([3]; Bmi1 de-repression, at 7 µM) of the same compound?
Answer: 1.36

Question: And the fold change ([3]; at 33 µM)?
Answer: 1.77 (inactive)

Question: What about the cell viability change % (negative = cytotoxic) [4] of the same compound?
Answer: -14% (inactive)

Question: What about the activity change, negative = inhibition [5] of the same compound?
Answer: 11.7% (inactive)

Question: What about the activity change, negative = inhibition [6] of the same compound?
Answer: -12.3% (inactive)

Question: What does the source list for `O=C(c1cc(-c2ccc(Cl)cc2)on1)N1CCN(c2ccccc2)CC1`?
Answer: fold change ([1]; Ring1 fold increase, at 7 µM): 1.25; fold change ([1]; at 33 µM): 1.06 (inactive); Fgf4 expression fold change ([2]; Fgf4 expression, at 7 µM): 1.02; Fgf4 expression fold change ([2]; at 33 µM): 0.994 (inactive); fold change ([3]; Bmi1 de-repression, at 7 µM): 1.17; fold change ([3]; at 33 µM): 1.27 (inactive); cell viability change % (negative = cytotoxic) [4]: -16.6% (inactive); activity change, negative = inhibition [5]: 9.34% (inactive); activity change, negative = inhibition [6]: -19.5% (inactive)

Question: For `C=CCN1CCN(C(=O)CCCc2ccccc2)CC1`, which outcome [7] is on record?
Answer: inactive

Question: For `COc1ccc(-c2[nH]ncc2-c2ccc3c(c2)OCCO3)c(O)c1`, which outcome [7] is on record?
Answer: inactive

Question: For `O=C(NC1(Cc2ccccc2)CCN(Cc2ccc(-c3ccccc3)cc2)C1=O)c1ccccc1` (configuration not stated), which outcome [7] is on record?
Answer: inactive

Question: For `CC(C)(C)NC(=O)Cn1nnc(-c2ccccc2Cl)n1`, which fold change ([1]; Ring1 fold increase, at 7 µM) is on record?
Answer: 1.18

Question: And the fold change ([1]; at 33 µM)?
Answer: 1.12 (inactive)

Question: And the Fgf4 expression fold change ([2]; Fgf4 expression, at 7 µM)?
Answer: 0.977

Question: And the Fgf4 expression fold change ([2]; at 33 µM)?
Answer: 0.933 (inactive)

Question: And the fold change ([3]; Bmi1 de-repression, at 7 µM)?
Answer: 1.16

Question: What about the fold change ([3]; at 33 µM) of the same compound?
Answer: 1.15 (inactive)

Question: What about the cell viability change % (negative = cytotoxic) [4] of the same compound?
Answer: -11.9% (inactive)

Question: And the activity change, negative = inhibition [5]?
Answer: -3.1% (inactive)

Question: And the activity change, negative = inhibition [6]?
Answer: -13.6% (inactive)

Question: Which outcome [7] does the source give for `CN(C)c1ccc(C(=O)Nc2nc3c(s2)CCCC3)cc1` here?
Answer: inactive

Question: For `COc1ccc(-c2csc(Nc3cccc(C)n3)n2)cc1OC`, which fold change ([1]; Ring1 fold increase, at 7 µM) is on record?
Answer: 1.32

Question: And the fold change ([1]; at 33 µM)?
Answer: 1.24 (inactive)

Question: And the fold change ([3]; Bmi1 de-repression, at 7 µM)?
Answer: 1.47

Question: What about the fold change ([3]; at 33 µM) of the same compound?
Answer: 2.28 (inactive)

Question: What about the cell viability change % (negative = cytotoxic) [4] of the same compound?
Answer: -8.92% (inactive)

Question: And the activity change, negative = inhibition [5]?
Answer: 29% (inactive)

Question: And the activity change, negative = inhibition [6]?
Answer: 4.06% (inactive)

Question: With `O=C(c1ccc(Cl)cc1)c1cnc(Nc2ccccc2)s1` as the compound, how does the fold change ([1]; Ring1 fold increase, at 7 µM) read?
Answer: 1.37

Question: What about the fold change ([1]; at 33 µM) of the same compound?
Answer: 1.43 (inactive)

Question: And the Fgf4 expression fold change ([2]; Fgf4 expression, at 7 µM)?
Answer: 1.07

Question: And the Fgf4 expression fold change ([2]; at 33 µM)?
Answer: 0.927 (inactive)

Question: And the fold change ([3]; Bmi1 de-repression, at 7 µM)?
Answer: 1.41

Question: What about the fold change ([3]; at 33 µM) of the same compound?
Answer: 1.36 (inactive)

Question: And the cell viability change % (negative = cytotoxic) [4]?
Answer: -9.73% (inactive)

Question: And the activity change, negative = inhibition [5]?
Answer: -14.8% (inactive)

Question: And the activity change, negative = inhibition [6]?
Answer: -18.7% (inactive)

Question: For `COc1ccc(CNC(=O)COc2ccccc2C(=O)c2cnn(-c3ccccc3)c2)cc1OC`, which fold change ([1]; Ring1 fold increase, at 7 µM) is on record?
Answer: 1.09

Question: And the fold change ([1]; at 33 µM)?
Answer: 1.32 (inactive)

Question: And the Fgf4 expression fold change ([2]; Fgf4 expression, at 7 µM)?
Answer: 1.03

Question: What about the Fgf4 expression fold change ([2]; at 33 µM) of the same compound?
Answer: 0.967 (inactive)

Question: And the fold change ([3]; Bmi1 de-repression, at 7 µM)?
Answer: 1.36

Question: And the fold change ([3]; at 33 µM)?
Answer: 1.57 (inactive)

Question: What about the cell viability change % (negative = cytotoxic) [4] of the same compound?
Answer: 0.333% (inactive)

Question: And the activity change, negative = inhibition [5]?
Answer: -55.5% (active)

Question: What about the activity change, negative = inhibition [6] of the same compound?
Answer: -15.3% (inactive)

Question: Which fold change ([1]; Ring1 fold increase, at 7 µM) does the source give for `COc1ccc(C(=O)CCc2ccccc2O)c(OC)c1` here?
Answer: 1.29

Question: What about the fold change ([1]; at 33 µM) of the same compound?
Answer: 1.23 (inactive)

Question: What about the Fgf4 expression fold change ([2]; Fgf4 expression, at 7 µM) of the same compound?
Answer: 0.836

Question: And the Fgf4 expression fold change ([2]; at 33 µM)?
Answer: 0.979 (inactive)

Question: And the fold change ([3]; Bmi1 de-repression, at 7 µM)?
Answer: 1.55

Question: And the fold change ([3]; at 33 µM)?
Answer: 1.13 (inactive)

Question: What about the cell viability change % (negative = cytotoxic) [4] of the same compound?
Answer: -6.31% (inactive)

Question: What about the activity change, negative = inhibition [5] of the same compound?
Answer: -33.9% (inactive)

Question: And the activity change, negative = inhibition [6]?
Answer: 14.9% (inactive)

Question: With `COc1cc(SC)ccc1C(=O)Nc1ccc(Cl)cn1` as the compound, how does the outcome [7] read?
Answer: inactive

Question: What about the outcome [8] of the same compound?
Answer: inactive

Question: For `Cc1cc(C(=O)CSc2nnc(N)s2)c(C)n1Cc1cccs1`, which outcome [7] is on record?
Answer: inactive

Question: What about the outcome [8] of the same compound?
Answer: inactive

Question: What does the source list for `O=C(O)c1cccc(Nc2ccnc(Nc3cccc(C(=O)O)c3)n2)c1`?
Answer: outcome [7]: inactive; outcome [8]: inactive

Question: Which outcome [7] does the source give for `Cc1ccc(C(=O)C2C(=O)C3CCC2C3)cc1` (configuration not stated) here?
Answer: inactive

Question: What about the outcome [8] of the same compound?
Answer: inactive

Question: With `COCCn1c(C)c(C)c2c(NCCc3ccccc3)ncnc21` as the compound, how does the outcome [7] read?
Answer: inactive

Question: And the outcome [8]?
Answer: inactive

Question: Which results are given for `COc1ccc(OCC(=O)Nc2nccs2)cc1`?
Answer: outcome [7]: inactive; outcome [8]: inactive

Question: For `Nc1c(C(=O)Nc2cccc(C(=O)O)c2)sc2nc3c(cc12)CCCC3`, which outcome [7] is on record?
Answer: inactive

Question: What about the outcome [8] of the same compound?
Answer: inactive

Question: For `CCOc1ccc(C(=O)Nc2cccc(C(=O)O)c2C)cc1Cl`, which outcome [7] is on record?
Answer: inactive

Question: What about the outcome [8] of the same compound?
Answer: inactive

Question: For `C[C@H](CO)N1C[C@H](C)[C@H](CN(C)C(=O)Nc2ccc(F)cc2)OCCCC[C@H](C)Oc2ccc(NC(=O)C3CCCCC3)cc2C1=O`, which outcome [7] is on record?
Answer: inactive

Question: And the outcome [8]?
Answer: inactive

Question: With `Cc1c(NC(=O)c2ccc(-c3ccccc3)cc2)cccc1C(=O)O` as the compound, how does the outcome [7] read?
Answer: inactive

Question: And the outcome [8]?
Answer: inactive

Question: Which outcome [7] does the source give for `Cc1cc(C(=O)CN2C(=O)c3ccccc3S2(=O)=O)c(C)n1C(C)C` here?
Answer: inactive

Question: What about the outcome [8] of the same compound?
Answer: inactive

Question: For `CCS(=O)(=O)N1Cc2ccccc2CC1C(=O)Nc1nc2ccccc2s1` (configuration not stated), which outcome [7] is on record?
Answer: inactive

Question: What about the outcome [8] of the same compound?
Answer: inactive

Question: With `c1ccc(-n2ncc3c(N4CCCCC4)ncnc32)cc1` as the compound, how does the outcome [7] read?
Answer: inactive

Question: And the outcome [8]?
Answer: inactive

Question: For `COCCCNc1ccn2nc(-c3ccccc3)cc2n1`, which outcome [7] is on record?
Answer: inactive

Question: What about the outcome [8] of the same compound?
Answer: inactive

Question: What does the source list for `Clc1ccc(-n2ncc3c(N4CCCC4)ncnc32)cc1`?
Answer: outcome [7]: inactive; outcome [8]: inactive

Question: With `O=C(CN1C(=O)c2ccccc2S1(=O)=O)c1ccccc1F` as the compound, how does the outcome [7] read?
Answer: inactive

Question: What about the outcome [8] of the same compound?
Answer: inactive

Question: For `CCc1nc(Sc2nnnn2-c2ccccc2)c2c3c(sc2n1)CCCC3`, which outcome [7] is on record?
Answer: inactive

Question: What about the outcome [8] of the same compound?
Answer: inactive
